Molecules are shown by their SMILES. A number with no mark means an inactive call. Records with an inconclusive call do not appear. The source made the active and inactive calls. Unless noted, the call rests on the fitted dose curve.

The nature of test [1]: Nuclear factor erythroid 2-related factor 2/antioxidant responsive element (Nrf2/ARE) small molecule agonists: luciferase reporter gene qHTS assay in human keratinocytes (AID 1919969). Further: nearly all actives have a fitted effect of over 35% in size. Further: potency means the concentration at half of the fitted maximal effect. On the technique in general: A reporter such as luciferase makes a cellular process visible.
The target of test [2] is Gonadotropin-releasing hormone receptor (Homo sapiens) (UniProt P30968). As to the kind of experiment: Human gonadotropin-releasing hormone receptor (GnRHR) small molecule agonists, calcium flux assay in GnRHR-HEK293 cells (AID 1920063). Further: nearly all actives have a fitted effect of over 35% in size. Put shortly:
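Intracellular calcium rise is the read-out: engineered human GnRHR HEK293 cells, dye-loaded, are exposed to DMSO-dissolved compounds and fluorescence at Ex/Em 480/540 is tracked for 3 min.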

Test [3] addresses KiSS-1 receptor (Homo sapiens) (UniProt Q969F8). As to the kind of experiment: Human kisspeptin (KISS1R) small molecule agonists, calcium flux assay in KISS1R-HEK293 cells (AID 1920064; active means well fitted activation curve with a large enough effect in the repeat runs). The gist of the method:
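Concentration-response testing used 15 concentrations in triplicate on human KISS1R-expressing HEK293 cells. Calcium-dependent fluorescence (Ex/Em 480/540) was followed kinetically for 3 min after compound transfer.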

Test [4] is described as follows: G protein-coupled receptor (GPCR) small molecule agonists, calcium flux assay: HEK293 wild type cell line counter screen (AID 1920065). The gist of the method: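 Fluorescence intensity signals activation. After overnight (18 h) culture and a 1 h calcium dye load at 37 C, compounds are added by pin tool and the plate read at 480/540 nm for 3 min in 1 s steps.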
Test [5] can be described thus: p53 small molecule agonists, cell-based qHTS assay with human liver microsomes (AID 1963577). Put shortly: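 In this qHTS, p53 response-element beta-lactamase cells receive test compound together with a microsome/NADPH activating system (0.5 mg/mL final each) and are incubated 16 h at 37 C before LiveBLAzer fluorescence detection.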
(In qHTS, concentration-response curves come from the screen itself.)

Test [6] in a line: p53 small molecule agonists, cell-based qHTS assay with rat liver microsomes (AID 1963578). Put shortly:
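Agonist mode in p53RE-bla reporter cells, with compounds co-incubated 16 h at 37 C alongside 0.5 mg/mL rat liver microsomes and 0.5 mg/mL NADPH (final), followed by a 2 h LiveBLAzer detection step.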

The nature of test [7]: p53 small molecule agonists, cell-based qHTS assay with human liver microsomes: qHTS cell viability counter screen (AID 1963579). Further: nearly all actives have a fitted effect of over 45% in size. Put shortly: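 Metabolically activated exposure: compounds, human liver microsomes and NADPH (0.5 mg/mL final apiece) were added to p53RE-bla cells seeded 5 h earlier, left 16 h at 37 C, and then assessed for viability by CellTiter-Glo luminescence.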

The nature of test [8]: p53 small molecule agonists, cell-based qHTS assay with rat liver microsomes: qHTS cell viability counter screen (AID 1963580). Further: nearly all actives have a fitted effect of over 45% in size. The gist of the method:
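Cytotoxicity counter screen: intracellular ATP measured by CellTiter-Glo luminescence in the same wells as the beta-lactamase reporter read, on HCT-116 p53RE-bla cells exposed 16 h at 37 C to compounds with rat liver microsomes and NADPH, each 0.5 mg/mL final.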

Test [9] in a line: p53 small molecule agonists, cell-based qHTS assay (AID 1963582; active means well fitted activation curve with a large enough effect in the signal ratio in the repeat runs, not every such curve was filed as active; the % refers to the signal ratio). The gist of the method: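 After plating, p53RE-bla cells sat 5 h in the incubator; compounds or DMSO vehicle were pinned in; a 16 h incubation at 37 C followed; FRET substrate was added and, 2 h later at RT, fluorescence was measured.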
Test [10] deals with 5-hydroxytryptamine receptor 2A (Homo sapiens) (UniProt P28223). Description: 5-hydroxytryptamine receptor 2A (HTR2A) small molecule antagonists, cell-based qHTS assay (AID 1963586). Further: nearly all actives have a fitted effect of over 45% in size. The gist of the method: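 CHO cells stably expressing human HTR2A were plated for 18 h at 37 C, then loaded with calcium dye for 1 h. Compounds were preincubated 5 min at room temperature before DOI (4 nM solution) was added. Kinetic fluorescence was read for 3 min.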

The target is the same in test [11]. Description: 5-hydroxytryptamine receptor 2A (HTR2A) small molecule agonists, cell-based qHTS assay (AID 1963587). Further: nearly all actives have a fitted effect of over 30% in size. Put shortly: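 CHO cells stably expressing human HTR2A, plated 18 h, loaded with calcium dye 1 h at 37 C. Agonist mode: compounds added and intracellular calcium fluorescence recorded kinetically for 2 min at 1 sec intervals.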
In test [12] the target is Muscarinic acetylcholine receptor M1 (Homo sapiens) (UniProt P11229). Description: Cholinergic receptor muscarinic 1 (CHRM1) small molecule antagonists, cell-based qHTS assay (AID 1963588). Further: nearly all actives have a fitted effect of over 40% in size. Put shortly:
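Compounds were tested at 15 concentrations in three independent runs. Dye-loaded CHRM1-CHO cells were exposed 5 min at room temperature before stimulation by acetylcholine added at 50nM. Intracellular calcium was read kinetically on FDSS for 3 min.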

The target is the same in test [13]. As to the kind of experiment: Cholinergic receptor muscarinic 1 (CHRM1) small molecule agonists, cell-based qHTS assay (AID 1963589). Further: nearly all actives have a fitted effect of over 35% in size. Put shortly: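 Fluorescent calcium dye reports M1 activation in stably transfected CHO cells. Compounds, 15 concentrations, added after 1 h dye loading at 37 C; kinetic reading at 1 sec intervals.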
A short description of test [14]: cAMP Responsive Elements (CRE) small molecule agonists, cell-based qHTS assay (AID 1963590). The gist of the method:
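Compound exposure lasted 3 h at 37 C/5% CO2 in CRE-bla HEK 293T cells grown in assay medium with 10% dialyzed FBS and 25 mM HEPES. Reporter signal came from LiveBLAzer B/G FRET substrate, 2 h, room temperature.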

A short description of test [15]: cAMP Responsive Elements (CRE) small molecule antagonists, cell-based qHTS assay (AID 1963591; active means well fitted inhibition curve with a large enough effect in the signal ratio in the repeat runs, not every such curve was filed as active; the % refers to the signal ratio). Put shortly: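 Stimulation used NKH477 at a final 0.25 uM for 3 h in compound-treated CRE-bla HEK293T cells, seeded 18 h beforehand. Reporter activity was measured with LiveBLAzer B/G FRET substrate after 2 h at room temperature.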
Test [16] deals with D(2) dopamine receptor (Homo sapiens) (UniProt P14416). Description: Dopamine D2 receptor (DRD2) small molecule agonists, cell-based qHTS assay (AID 1963594). Further: nearly all actives have a fitted effect of over 35% in size. Put shortly: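 HEK293 cells stably expressing human DRD2, pre-treated with PDE inhibitor Ro20-1724 (0.1 mM final) and compound 10 min at room temperature, then stimulated with NKH477 (200nM […]) for 30 min. cAMP read by HTRF (665/620 nm).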

The target is the same in test [17]. Description: Dopamine D2 receptor (DRD2) small molecule antagonists, cell-based qHTS assay (AID 1963595; active means well fitted inhibition curve with a large enough effect in the signal ratio in the repeat runs, with a control signal flat; the % refers to the signal ratio). Put shortly: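 Antagonist mode in DRD2-HEK293 cells: after compound addition with 0.1 mM Ro20-1724, cells received quinpirole (12 nM) and NKH477 (200 nM) for 30 min at room temperature; HTRF cAMP read after 1 h detection.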
A short description of test [18]: p53 small molecule agonists, cell-based qHTS assay: qHTS cell viability counter screen (AID 1963581). Further: nearly all actives have a fitted effect of over 45% in size. The gist of the method: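 Luminescence from CellTiter-Glo, reflecting ATP content, serves as the cytotoxicity measure; it is taken after the 2 h reporter substrate step in HCT-116 p53RE-bla cells dosed for 16 h at 37 C.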
In test [19] the target is Beta-2 adrenergic receptor (Homo sapiens) (UniProt P07550). Description: Adrenergic beta2 receptor (ADRB2) small molecule antagonists, cell-based qHTS assay (AID 1963592). Further: series mostly up to about 92 µM; nearly all actives have a fitted effect of over 50% in size. Put shortly:
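Assay format: CHO-ADRB2 cells, 18-20hr seeding at 37C/5% CO2, then compound plus 1nM isoproterenol agonist mix for 0.5hr RT. Homogeneous time-resolved fluorescence cAMP detection after 1hr, expressed as 665/615 nm ratio.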

The target is the same in test [20]. As to the kind of experiment: Adrenergic beta2 receptor (ADRB2) small molecule agonists, cell-based qHTS assay (AID 1963593).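 Further: CHO cells stably overexpressing human ADRB2.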 Put shortly: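 CHO cells stably over-expressing ADRB2 were plated overnight at 37C, then dosed with compounds plus a stimulation mix containing 100uM IBMX and 25uM Ro-20-1724 for 0.5hr at room temperature. cAMP was measured by HTRF competition, 1hr.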

D(2) dopamine receptor (Homo sapiens), sequence (P14416 whole entry, looked up): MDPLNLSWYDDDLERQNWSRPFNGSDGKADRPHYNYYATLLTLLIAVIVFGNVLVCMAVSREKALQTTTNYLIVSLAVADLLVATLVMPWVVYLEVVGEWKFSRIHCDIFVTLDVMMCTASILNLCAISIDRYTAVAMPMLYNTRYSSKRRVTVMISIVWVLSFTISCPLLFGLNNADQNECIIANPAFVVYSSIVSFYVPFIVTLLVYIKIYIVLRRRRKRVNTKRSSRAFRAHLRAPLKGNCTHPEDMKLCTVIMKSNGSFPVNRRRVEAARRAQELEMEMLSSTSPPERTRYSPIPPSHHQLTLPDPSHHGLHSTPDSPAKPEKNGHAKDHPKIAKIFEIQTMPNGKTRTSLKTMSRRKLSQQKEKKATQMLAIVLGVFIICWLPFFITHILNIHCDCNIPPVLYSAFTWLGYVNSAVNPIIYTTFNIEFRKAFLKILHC
Beta-2 adrenergic receptor (Homo sapiens), sequence (P07550 whole entry, looked up): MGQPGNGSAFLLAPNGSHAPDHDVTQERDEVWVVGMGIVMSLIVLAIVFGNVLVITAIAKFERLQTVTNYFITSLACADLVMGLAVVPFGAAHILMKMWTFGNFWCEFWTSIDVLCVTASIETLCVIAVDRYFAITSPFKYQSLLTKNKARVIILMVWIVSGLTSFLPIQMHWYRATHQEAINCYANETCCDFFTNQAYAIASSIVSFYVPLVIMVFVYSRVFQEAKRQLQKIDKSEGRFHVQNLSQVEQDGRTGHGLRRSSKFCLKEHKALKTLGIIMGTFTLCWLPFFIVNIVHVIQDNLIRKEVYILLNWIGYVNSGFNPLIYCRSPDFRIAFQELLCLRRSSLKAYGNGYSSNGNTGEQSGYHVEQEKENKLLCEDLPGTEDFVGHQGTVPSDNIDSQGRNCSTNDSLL
Muscarinic acetylcholine receptor M1 (Homo sapiens), sequence (P11229 whole entry, looked up): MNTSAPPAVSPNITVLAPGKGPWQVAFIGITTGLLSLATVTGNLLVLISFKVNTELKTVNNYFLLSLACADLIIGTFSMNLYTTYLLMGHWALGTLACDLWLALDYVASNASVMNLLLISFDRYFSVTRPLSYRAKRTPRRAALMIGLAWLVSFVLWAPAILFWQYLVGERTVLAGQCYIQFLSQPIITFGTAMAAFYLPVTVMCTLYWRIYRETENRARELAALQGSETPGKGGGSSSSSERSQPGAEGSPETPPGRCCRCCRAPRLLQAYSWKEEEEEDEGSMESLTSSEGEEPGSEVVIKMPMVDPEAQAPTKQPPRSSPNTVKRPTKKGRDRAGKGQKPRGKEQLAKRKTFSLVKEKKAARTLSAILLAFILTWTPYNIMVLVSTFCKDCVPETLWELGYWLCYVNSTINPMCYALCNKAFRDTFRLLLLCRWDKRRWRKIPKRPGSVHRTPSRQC
5-hydroxytryptamine receptor 2A (Homo sapiens), sequence (P28223 whole entry, looked up): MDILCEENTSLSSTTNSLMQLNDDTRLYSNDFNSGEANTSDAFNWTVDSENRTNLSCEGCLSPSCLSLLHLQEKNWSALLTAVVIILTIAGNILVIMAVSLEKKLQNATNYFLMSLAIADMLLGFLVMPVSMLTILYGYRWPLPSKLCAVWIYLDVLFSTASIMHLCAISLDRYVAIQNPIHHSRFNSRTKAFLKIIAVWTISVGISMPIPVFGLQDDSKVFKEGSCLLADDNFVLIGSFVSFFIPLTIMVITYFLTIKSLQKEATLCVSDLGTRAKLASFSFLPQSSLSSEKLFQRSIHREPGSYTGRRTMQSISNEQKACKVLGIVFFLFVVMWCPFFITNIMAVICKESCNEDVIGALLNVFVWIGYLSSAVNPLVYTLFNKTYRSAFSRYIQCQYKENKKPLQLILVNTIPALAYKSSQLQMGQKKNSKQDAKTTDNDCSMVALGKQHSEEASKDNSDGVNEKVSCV
KiSS-1 receptor (Homo sapiens), sequence (Q969F8 whole entry, looked up): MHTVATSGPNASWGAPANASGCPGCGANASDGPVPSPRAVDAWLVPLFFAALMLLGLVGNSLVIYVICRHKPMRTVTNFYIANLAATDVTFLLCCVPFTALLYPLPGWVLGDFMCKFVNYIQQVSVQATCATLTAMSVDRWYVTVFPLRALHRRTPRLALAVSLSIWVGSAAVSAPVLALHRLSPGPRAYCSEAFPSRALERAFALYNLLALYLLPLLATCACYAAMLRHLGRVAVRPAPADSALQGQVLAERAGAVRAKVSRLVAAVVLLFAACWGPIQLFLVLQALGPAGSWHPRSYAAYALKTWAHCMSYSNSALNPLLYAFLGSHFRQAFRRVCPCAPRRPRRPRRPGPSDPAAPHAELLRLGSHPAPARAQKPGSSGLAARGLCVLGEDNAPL
Gonadotropin-releasing hormone receptor (Homo sapiens), sequence (P30968 whole entry, looked up): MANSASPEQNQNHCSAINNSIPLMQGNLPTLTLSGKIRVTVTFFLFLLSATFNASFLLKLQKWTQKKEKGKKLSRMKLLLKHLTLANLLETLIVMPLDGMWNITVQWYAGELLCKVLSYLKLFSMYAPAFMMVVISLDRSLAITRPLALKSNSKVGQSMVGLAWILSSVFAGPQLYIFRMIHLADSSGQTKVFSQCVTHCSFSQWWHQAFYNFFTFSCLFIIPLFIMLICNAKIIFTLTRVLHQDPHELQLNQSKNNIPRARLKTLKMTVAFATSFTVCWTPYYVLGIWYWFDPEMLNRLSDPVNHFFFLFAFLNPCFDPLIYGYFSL

In the case of `c1c[nH]cn1`, the Potency entry in test [1], in test [2], in [3], in test [4], in [5] and in test [6] was “inactive” throughout. Also, the Potency result in test [7], in test [8], in test [9], in [10], in [11] and in test [12] was “inactive” throughout. The Potency result in test [13], in [14], in [15], in [16] and in test [17] was “inactive” in each case.
Turning to `O=CC1CC=CCC1` (stereo not drawn), the Potency entry in test [1], in [2], in [3], in test [4], in [5] and in test [6] was “inactive” in each case. For the same molecule, the Potency entry in test [7], in test [18], in test [9], in test [10], in test [11] and in [12] was “inactive” throughout. In addition, the Potency entry in test [13], in test [14], in [15], in test [19], in [16] and in test [17] was “inactive” throughout.
On to `CCCCOC(=O)C(C)OC(=O)CCC` (stereo not drawn), for which the Potency result in test [1], in test [2], in test [3], in test [4], in [5] and in test [6] was “inactive” in each case. Also, the Potency result in [7], in [18], in test [9], in [10], in test [11] and in test [12] was “inactive” in each case. For the same molecule, the Potency result in test [13], in test [14], in [15], in test [19], in [20] and in test [16] was “inactive” each time. For the same molecule, the Potency result in [17] was “inactive”.
As for `CC(C)(C)c1ccc(C(=O)CCCCl)cc1`, in test [1], the Potency was 23.7 µM (active). The Potency result in test [2], in [3], in [4], in [5], in [6] and in test [8] was “inactive” in each case. The Potency result in [18], in test [9], in test [11], in [12], in [13] and in [14] was “inactive” in each case. In addition, the Potency entry in test [15], in test [19], in test [16] and in test [17] was “inactive” throughout.
Regarding `COc1cc(/C=C/C(=O)O[C@H]2CC[C@]34C[C@]35CC[C@]3(C)[C@@H]([C@H](C)CCC=C(C)C)CC[C@@]3(C)[C@@H]5CC[C@H]4C2(C)C)ccc1O`, the Potency entry in test [1], in test [2], in test [3], in test [4], in test [5] and in [6] was “inactive” each time. Besides, the Potency entry in test [8], in test [9], in test [10], in test [11], in test [12] and in [13] was “inactive” throughout. Also, the Potency entry in test [14], in test [15], in test [19], in [16] and in test [17] was “inactive” throughout.
In the case of `O=C(O)c1cc2ccccc2cc1O`, the Potency entry in test [1], in test [2], in test [3], in test [4], in [7] and in test [8] was “inactive” each time. For the same molecule, the Potency entry in test [18], in test [10], in [11], in test [15], in test [19] and in test [20] was “inactive” each time. For the same molecule, the Potency entry in [16] and in test [17] was “inactive” in each case.
Turning to `O=C1c2c(O)ccc(Nc3ccc(CCO)cc3)c2C(=O)c2c([N+](=O)[O-])ccc(O)c21`, the Potency in test [1] is 30.6 µM (active). For the same molecule, the Potency result in test [2], in test [3], in test [4], in test [5], in test [6] and in test [7] was “inactive” throughout. The Potency result in [8], in test [18], in test [9], in test [11], in test [12] and in test [13] was “inactive” in each case.
For `OC[C@H]1O[C@@H]2O[C@H]3[C@H](O)[C@@H](O)[C@@H](O[C@H]4[C@H](O)[C@@H](O)[C@@H](O[C@H]5[C@H](O)[C@@H](O)[C@@H](O[C@H]6[C@H](O)[C@@H](O)[C@@H](O[C@H]7[C@H](O)[C@@H](O)[C@@H](O[C@H]8[C@H](O)[C@@H](O)[C@@H](O[C@H]1[C@H](O)[C@H]2O)O[C@@H]8CO)O[C@@H]7CO)O[C@@H]6CO)O[C@@H]5CO)O[C@@H]4CO)O[C@@H]3CO`, the Potency entry in test [1], in [2], in [3], in [4], in [7] and in test [8] was “inactive” in each case. Further, the Potency entry in test [18], in test [14], in test [15], in test [19], in test [20] and in [16] was “inactive” in each case. In addition, the Potency entry in test [17] was “inactive”.
